Measurements from the supplement of paper PMC11732987, “Enantioselective OTUD7B fragment discovery through chemoproteomics screening and high-throughput optimisation” (Communications Chemistry, 2025).

Columns and labels:
Assay in all cases: log2 ratio of Biotin-Ahx-Ub-VS probe labelling (fragment/DMSO); higher = less target engagement (more negative = stronger competition), active = hit call of the paper (q ≤ 0.05, log2 ratio ≤ -1)
Conditions in all cases: compound concentration: 200 uM; treatment time: 3 h
ALG13 = molecular target: T1, ALG13 (UniProt Q9NP73)
T1 sequence (whole entry): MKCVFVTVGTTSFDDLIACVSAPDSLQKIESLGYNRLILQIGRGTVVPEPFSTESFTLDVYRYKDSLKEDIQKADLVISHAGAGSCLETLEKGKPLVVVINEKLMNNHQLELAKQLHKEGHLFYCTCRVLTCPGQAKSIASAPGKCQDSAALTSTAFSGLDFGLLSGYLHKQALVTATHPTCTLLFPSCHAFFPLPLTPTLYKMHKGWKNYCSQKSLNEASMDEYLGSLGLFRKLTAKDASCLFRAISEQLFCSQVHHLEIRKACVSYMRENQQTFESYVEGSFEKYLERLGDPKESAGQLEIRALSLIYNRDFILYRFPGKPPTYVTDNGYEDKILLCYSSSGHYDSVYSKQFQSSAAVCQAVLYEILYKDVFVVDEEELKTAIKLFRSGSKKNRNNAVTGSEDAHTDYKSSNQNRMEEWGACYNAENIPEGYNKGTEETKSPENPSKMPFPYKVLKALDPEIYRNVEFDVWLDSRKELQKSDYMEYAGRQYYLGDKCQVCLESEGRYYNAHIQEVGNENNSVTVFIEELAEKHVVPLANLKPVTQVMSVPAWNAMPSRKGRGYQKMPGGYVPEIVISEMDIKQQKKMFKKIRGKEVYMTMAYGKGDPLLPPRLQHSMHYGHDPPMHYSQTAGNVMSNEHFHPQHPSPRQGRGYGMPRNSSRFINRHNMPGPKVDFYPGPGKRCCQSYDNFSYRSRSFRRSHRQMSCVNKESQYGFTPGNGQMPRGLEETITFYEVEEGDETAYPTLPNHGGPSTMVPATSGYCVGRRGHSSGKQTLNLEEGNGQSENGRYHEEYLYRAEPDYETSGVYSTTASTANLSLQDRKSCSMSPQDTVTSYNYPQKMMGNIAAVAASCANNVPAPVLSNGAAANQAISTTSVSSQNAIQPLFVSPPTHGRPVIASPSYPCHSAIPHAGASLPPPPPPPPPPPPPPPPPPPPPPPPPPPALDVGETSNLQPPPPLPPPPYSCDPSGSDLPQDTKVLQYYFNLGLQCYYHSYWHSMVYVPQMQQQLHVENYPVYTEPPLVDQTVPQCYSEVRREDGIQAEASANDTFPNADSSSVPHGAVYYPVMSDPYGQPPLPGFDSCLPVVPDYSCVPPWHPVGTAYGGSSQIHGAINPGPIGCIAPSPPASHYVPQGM
Summary of the method: (§1)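 The table lists average log2 ratios of fragment over vehicle, from an unpaired t-test on global-median-normalised Spectronaut label-free quantities. Proteins with ≥2 unique peptides were used. Samples were HEK293T lysate (495 µg) treated in triplicate with fragment at 200 µM or vehicle for 3 h, then with Biotin-Ahx-Ub-VS (0.5 µM final) for 1 h, with labelled DUBs NeutrAvidin-enriched and run by diaPASEF LC-MS/MS.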

ATXN3 = ATXN3 (UniProt P54252)
Chain of ATXN3 (P54252 whole entry): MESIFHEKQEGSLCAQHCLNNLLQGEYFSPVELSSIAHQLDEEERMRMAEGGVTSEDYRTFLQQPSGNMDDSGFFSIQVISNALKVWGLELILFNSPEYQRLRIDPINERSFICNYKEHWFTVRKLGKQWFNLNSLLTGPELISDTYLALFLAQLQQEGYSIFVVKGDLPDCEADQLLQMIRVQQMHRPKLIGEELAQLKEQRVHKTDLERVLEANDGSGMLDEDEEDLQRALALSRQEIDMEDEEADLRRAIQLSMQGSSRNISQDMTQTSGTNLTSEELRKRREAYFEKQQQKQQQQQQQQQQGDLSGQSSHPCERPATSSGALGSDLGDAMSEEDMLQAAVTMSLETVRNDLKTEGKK
Summary of the method: as §1

BAP1 = molecular target: T2, BAP1 (UniProt Q92560)
T2 sequence (whole entry): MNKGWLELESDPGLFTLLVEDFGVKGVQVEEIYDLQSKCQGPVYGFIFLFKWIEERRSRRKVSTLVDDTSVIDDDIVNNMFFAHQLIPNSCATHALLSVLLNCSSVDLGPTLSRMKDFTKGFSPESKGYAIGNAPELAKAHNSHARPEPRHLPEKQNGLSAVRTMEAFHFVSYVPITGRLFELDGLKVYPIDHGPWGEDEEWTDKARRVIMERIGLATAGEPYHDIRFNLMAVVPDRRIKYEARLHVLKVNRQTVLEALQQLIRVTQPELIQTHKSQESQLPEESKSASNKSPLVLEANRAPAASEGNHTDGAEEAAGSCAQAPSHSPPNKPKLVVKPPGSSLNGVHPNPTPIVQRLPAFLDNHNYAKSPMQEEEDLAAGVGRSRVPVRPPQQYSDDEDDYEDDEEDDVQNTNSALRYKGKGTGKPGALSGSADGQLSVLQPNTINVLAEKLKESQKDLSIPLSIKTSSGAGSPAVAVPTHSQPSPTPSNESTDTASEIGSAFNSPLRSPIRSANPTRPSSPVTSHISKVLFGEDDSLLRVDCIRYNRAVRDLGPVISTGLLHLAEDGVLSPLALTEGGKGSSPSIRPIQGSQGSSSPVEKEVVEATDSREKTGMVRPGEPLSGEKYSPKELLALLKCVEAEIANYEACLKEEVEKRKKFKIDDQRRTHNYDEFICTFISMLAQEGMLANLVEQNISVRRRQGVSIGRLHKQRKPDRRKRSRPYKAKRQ
Summary of the method: as §1

EIF3F = EIF3F (UniProt O00303)
Chain of EIF3F (O00303 whole entry): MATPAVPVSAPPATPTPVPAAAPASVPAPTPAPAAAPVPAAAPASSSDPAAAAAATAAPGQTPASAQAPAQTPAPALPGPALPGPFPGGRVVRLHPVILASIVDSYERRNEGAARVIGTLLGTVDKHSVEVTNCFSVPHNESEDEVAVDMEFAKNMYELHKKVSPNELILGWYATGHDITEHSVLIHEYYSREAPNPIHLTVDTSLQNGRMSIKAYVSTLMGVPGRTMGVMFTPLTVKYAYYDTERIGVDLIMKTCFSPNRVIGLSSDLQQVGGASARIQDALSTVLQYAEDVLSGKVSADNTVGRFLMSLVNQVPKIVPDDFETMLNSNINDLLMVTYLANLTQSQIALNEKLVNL
Summary of the method: as §1

EIF3H = EIF3H (UniProt O15372)
Chain of EIF3H (O15372 whole entry): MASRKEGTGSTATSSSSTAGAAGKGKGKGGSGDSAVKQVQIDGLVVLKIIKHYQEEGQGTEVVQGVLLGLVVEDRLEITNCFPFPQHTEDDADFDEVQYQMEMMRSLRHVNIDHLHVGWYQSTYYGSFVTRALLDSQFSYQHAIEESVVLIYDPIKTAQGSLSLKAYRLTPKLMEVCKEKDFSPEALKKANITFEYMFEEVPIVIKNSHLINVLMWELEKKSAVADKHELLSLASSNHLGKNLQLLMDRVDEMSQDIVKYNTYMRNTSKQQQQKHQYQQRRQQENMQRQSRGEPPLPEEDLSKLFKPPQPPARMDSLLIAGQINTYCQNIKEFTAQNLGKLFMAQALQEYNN
Summary of the method: as §1

FAM105A = molecular target: T3, FAM105A (UniProt Q9NUU6)
T3 sequence (whole entry): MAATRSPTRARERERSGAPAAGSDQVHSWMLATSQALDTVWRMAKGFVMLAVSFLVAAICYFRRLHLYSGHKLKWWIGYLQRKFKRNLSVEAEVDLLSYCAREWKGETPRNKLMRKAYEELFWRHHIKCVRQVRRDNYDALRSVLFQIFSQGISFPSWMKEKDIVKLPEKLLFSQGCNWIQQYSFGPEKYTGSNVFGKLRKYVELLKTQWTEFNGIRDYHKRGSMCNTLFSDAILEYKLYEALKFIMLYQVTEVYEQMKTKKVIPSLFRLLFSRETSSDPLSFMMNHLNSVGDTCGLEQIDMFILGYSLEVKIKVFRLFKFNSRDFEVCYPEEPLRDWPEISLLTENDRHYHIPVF
Summary of the method: as §1

OTUB1 = OTUB1 (UniProt Q96FW1)
Chain of OTUB1 (Q96FW1 whole entry): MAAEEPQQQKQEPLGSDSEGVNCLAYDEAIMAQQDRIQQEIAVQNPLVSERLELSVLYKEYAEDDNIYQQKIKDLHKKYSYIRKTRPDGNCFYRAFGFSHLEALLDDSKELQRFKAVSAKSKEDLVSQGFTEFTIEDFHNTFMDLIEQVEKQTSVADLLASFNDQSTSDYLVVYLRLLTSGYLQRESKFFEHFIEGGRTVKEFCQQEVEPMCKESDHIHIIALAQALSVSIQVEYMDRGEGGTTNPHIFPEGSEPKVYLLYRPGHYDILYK
Summary of the method: as §1

OTUD4 = molecular target: T4, OTUD4 (UniProt Q01804)
T4 sequence (whole entry): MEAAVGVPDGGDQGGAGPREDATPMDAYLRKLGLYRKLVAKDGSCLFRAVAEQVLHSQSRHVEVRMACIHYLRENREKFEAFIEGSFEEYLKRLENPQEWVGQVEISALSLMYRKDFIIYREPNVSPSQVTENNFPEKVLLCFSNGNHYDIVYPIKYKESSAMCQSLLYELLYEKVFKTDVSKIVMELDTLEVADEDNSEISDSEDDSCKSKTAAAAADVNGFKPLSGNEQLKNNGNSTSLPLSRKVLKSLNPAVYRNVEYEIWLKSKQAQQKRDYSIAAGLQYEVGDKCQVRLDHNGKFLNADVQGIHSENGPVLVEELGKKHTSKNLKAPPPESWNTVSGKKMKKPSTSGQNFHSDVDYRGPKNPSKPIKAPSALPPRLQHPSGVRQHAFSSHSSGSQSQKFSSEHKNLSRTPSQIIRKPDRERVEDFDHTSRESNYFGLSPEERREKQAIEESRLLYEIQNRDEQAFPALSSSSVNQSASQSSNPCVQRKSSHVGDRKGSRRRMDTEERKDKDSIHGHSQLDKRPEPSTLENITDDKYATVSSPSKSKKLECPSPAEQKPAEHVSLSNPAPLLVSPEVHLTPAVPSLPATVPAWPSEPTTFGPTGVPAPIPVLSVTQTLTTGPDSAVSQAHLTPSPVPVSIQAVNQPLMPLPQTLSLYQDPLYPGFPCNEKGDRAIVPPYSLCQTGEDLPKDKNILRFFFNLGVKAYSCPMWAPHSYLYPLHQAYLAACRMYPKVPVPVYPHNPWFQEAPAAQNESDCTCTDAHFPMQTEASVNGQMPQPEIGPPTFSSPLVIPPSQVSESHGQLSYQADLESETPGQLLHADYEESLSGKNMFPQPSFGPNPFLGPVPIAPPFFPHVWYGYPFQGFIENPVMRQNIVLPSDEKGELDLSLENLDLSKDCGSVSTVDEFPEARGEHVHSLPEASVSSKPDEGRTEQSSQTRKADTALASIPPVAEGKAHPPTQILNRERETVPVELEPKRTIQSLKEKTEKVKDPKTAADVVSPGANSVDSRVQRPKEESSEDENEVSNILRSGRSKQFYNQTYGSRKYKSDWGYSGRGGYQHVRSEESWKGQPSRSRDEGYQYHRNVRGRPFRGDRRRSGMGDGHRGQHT
Summary of the method: as §1

OTUD5 = molecular target: T5, OTUD5 (UniProt Q96G74)
T5 sequence (whole entry): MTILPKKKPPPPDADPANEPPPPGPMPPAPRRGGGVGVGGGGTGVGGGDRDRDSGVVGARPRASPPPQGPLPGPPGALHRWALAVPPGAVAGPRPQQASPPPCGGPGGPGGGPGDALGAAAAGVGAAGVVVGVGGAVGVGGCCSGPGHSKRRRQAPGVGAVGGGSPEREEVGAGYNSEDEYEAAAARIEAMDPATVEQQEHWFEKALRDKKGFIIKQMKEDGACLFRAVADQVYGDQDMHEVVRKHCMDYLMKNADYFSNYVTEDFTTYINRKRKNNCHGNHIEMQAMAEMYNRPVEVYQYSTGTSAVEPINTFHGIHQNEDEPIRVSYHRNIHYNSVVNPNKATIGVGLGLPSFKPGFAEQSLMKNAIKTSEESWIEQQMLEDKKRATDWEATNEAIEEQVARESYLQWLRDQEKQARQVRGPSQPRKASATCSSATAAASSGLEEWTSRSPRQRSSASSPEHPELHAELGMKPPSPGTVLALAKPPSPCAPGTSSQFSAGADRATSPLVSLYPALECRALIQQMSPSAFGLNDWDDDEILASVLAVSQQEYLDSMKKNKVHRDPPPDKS
Summary of the method: as §1

Measured: log2 ratio of Biotin-Ahx-Ub-VS probe labelling

N#Cc1ccccc1N1CCN(C(=O)CCl)CC1
inactive: ALG13 -0.383 | EIF3F -0.123 | EIF3H -0.0881 | FAM105A 0.162 | OTUB1 -0.449 | OTUD4 -0.714 | OTUD5 -0.872
active: ATXN3 -1.16 | BAP1 -1.32

O=C(CCl)N1CCc2nc[nH]c2C1c1ccc(Cl)cc1 (stereo unspecified)
inactive: ALG13 -0.0235 | ATXN3 -0.508 | EIF3F -0.277 | EIF3H 0.263 | FAM105A 0.102 | OTUB1 0.00111 | OTUD4 -0.508
active: BAP1 -1.65 | OTUD5 -1.26

Cc1ccc2nnc(CNC(=O)CCl)n2c1
inactive: ALG13 0.205 | ATXN3 -0.0879 | EIF3F -0.17 | EIF3H 0.00833 | FAM105A 0.283 | OTUB1 0.0976 | OTUD4 0.0524 | OTUD5 0.0162
active: BAP1 -1.05

CN(C)S(=O)(=O)c1ccccc1CNC(=O)CCl
active: BAP1 -1.09
inactive: ALG13 0.242 | ATXN3 -0.137 | EIF3F -0.0947 | EIF3H 0.29 | FAM105A -0.0283 | OTUB1 -0.0251 | OTUD4 -0.249 | OTUD5 -0.29

O=C(CCl)N1c2ccccc2NC(=O)C12CCCC2
inactive: ALG13 -0.0909 | ATXN3 -0.311 | BAP1 -0.609 | EIF3F -0.0311 | EIF3H 0.277 | FAM105A 0.141 | OTUB1 -0.478 | OTUD4 -0.196 | OTUD5 -0.711

COCC[C@@H](NC(=O)CCl)c1ccccc1
active: BAP1 -1.89
inactive: ALG13 -0.555 | ATXN3 -0.208 | EIF3F -0.137 | EIF3H -0.017 | FAM105A 0.268 | OTUB1 -0.131 | OTUD4 -0.138 | OTUD5 -0.197

Cc1cccc(N(CCC#N)C(=O)CCl)c1C
active: OTUD4 -1.76
inactive: ALG13 -0.29 | ATXN3 0.0325 | BAP1 -0.645 | EIF3F -0.0896 | EIF3H 0.111 | FAM105A -0.0506 | OTUB1 0.00102 | OTUD5 -0.19

Cl.O=C(CCl)N1CCn2ncc(O)c2C1
active: ATXN3 -1.69 | BAP1 -2.39
inactive: ALG13 0.326 | EIF3F -0.296 | EIF3H 0.21 | FAM105A -0.377 | OTUB1 -0.64 | OTUD4 -0.808 | OTUD5 -0.908

Cl.O=C(CCl)N1CCCC(c2ncc[nH]2)C1 (stereo unspecified)
inactive: ALG13 0.0212 | ATXN3 -0.259 | BAP1 -0.246 | EIF3F -0.0106 | EIF3H 0.267 | FAM105A 0.0977 | OTUB1 -0.0773 | OTUD4 -0.288 | OTUD5 -0.22

COc1ccc(CN(C)C(=O)CCl)cc1
active: BAP1 -1.65
inactive: ALG13 -0.466 | ATXN3 -0.667 | EIF3F -0.171 | EIF3H 0.0709 | FAM105A 0.32 | OTUB1 -0.0239 | OTUD4 -0.413 | OTUD5 -0.536

CC(C)n1nccc1NC(=O)CCl
inactive: ALG13 -0.568 | ATXN3 -0.233 | EIF3F -0.0764 | EIF3H 0.237 | FAM105A 0.00922 | OTUB1 -0.27 | OTUD4 -0.438 | OTUD5 -0.522
active: BAP1 -4.23

O=C(CCl)Nc1cccc(C(=O)N2CCSCC2)c1
inactive: ALG13 0.254 | ATXN3 -0.874 | EIF3F -0.466 | EIF3H 0.0708 | FAM105A 0.0218 | OTUB1 -0.523 | OTUD4 -0.0407 | OTUD5 -0.638
active: BAP1 -3.62

Cc1ccccc1CN(C)C(=O)CCl
inactive: ALG13 -0.539 | EIF3F -0.115 | EIF3H 0.207 | FAM105A -0.463 | OTUB1 -0.437 | OTUD4 -0.914
active: ATXN3 -1.13 | BAP1 -2.27 | OTUD5 -1.15

CN(C)C(=O)c1ccc(NC(=O)CCl)cc1
inactive: ALG13 -0.115 | ATXN3 -0.241 | EIF3F 0.168 | EIF3H 0.142 | FAM105A 0.105 | OTUB1 0.31 | OTUD4 -0.109 | OTUD5 -0.508
active: BAP1 -3.59
